Measured values taken from PMC11006913.

Biological target: HOXB4 (Homo sapiens, UniProt P17483 148-234, V174I)
Experiment: PBM; 200 nM protein, PBS
Settings: dsDNA, one strand shown

Chain of HOXB4 (P17483 148-234 V174I): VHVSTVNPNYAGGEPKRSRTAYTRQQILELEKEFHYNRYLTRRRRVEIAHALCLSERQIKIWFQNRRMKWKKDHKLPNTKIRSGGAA

Compared with GTCCCAAC, AATTTCTG is higher in binding signal: 7.63 upbm affinity estimate (log intensity, higher = more binding, comparable within an allelic series) for the first, 9.62 upbm affinity estimate (log intensity, higher = more binding, comparable within an allelic series) for the second.

First: GAATAATC
Second: GTCGATGA
The binding signal of the first is higher: 11.3 upbm affinity estimate (log intensity, higher = more binding, comparable within an allelic series) for the first, 9.24 upbm affinity estimate (log intensity, higher = more binding, comparable within an allelic series) for the second.

First: AATAGCCA
Second: GGCTAATA
The binding signal of the first is lower: 10.3 upbm affinity estimate (log intensity, higher = more binding, comparable within an allelic series) for the first, 11.9 upbm affinity estimate (log intensity, higher = more binding, comparable within an allelic series) for the second.

Going from CGTGCCGC to AGGTCCAC, the binding signal rises from 7.57 upbm affinity estimate (log intensity, higher = more binding, comparable within an allelic series) to 7.65 upbm affinity estimate (log intensity, higher = more binding, comparable within an allelic series).

First: AAATGTTA
Second: CAACAGAG
The binding signal of the first is higher: 10.4 upbm affinity estimate (log intensity, higher = more binding, comparable within an allelic series) for the first, 7.66 upbm affinity estimate (log intensity, higher = more binding, comparable within an allelic series) for the second.

First: CGAATCTC
Second: CACGTGCG
The binding signal of the first is higher: 7.74 upbm affinity estimate (log intensity, higher = more binding, comparable within an allelic series) for the first, 7.71 upbm affinity estimate (log intensity, higher = more binding, comparable within an allelic series) for the second.

First: GAATGAAC
Second: GGACCGAC
The binding signal of the first is higher: 8.78 upbm affinity estimate (log intensity, higher = more binding, comparable within an allelic series) for the first, 7.41 upbm affinity estimate (log intensity, higher = more binding, comparable within an allelic series) for the second.

Going from ACTAATAA to CACGTGGG, the binding signal falls from 12.5 upbm affinity estimate (log intensity, higher = more binding, comparable within an allelic series) to 7.46 upbm affinity estimate (log intensity, higher = more binding, comparable within an allelic series).

First: AGGAGGAG
Second: GCGCGGGA
The binding signal of the first is higher: 7.57 upbm affinity estimate (log intensity, higher = more binding, comparable within an allelic series) for the first, 7.49 upbm affinity estimate (log intensity, higher = more binding, comparable within an allelic series) for the second.

Compared with ATAAAGTA, CTGGGGGA is lower in binding signal: 10.6 upbm affinity estimate (log intensity, higher = more binding, comparable within an allelic series) for the first, 7.53 upbm affinity estimate (log intensity, higher = more binding, comparable within an allelic series) for the second.

Compared with CGGGATGC, CTCCCGGC is lower in binding signal: 7.57 upbm affinity estimate (log intensity, higher = more binding, comparable within an allelic series) for the first, 7.56 upbm affinity estimate (log intensity, higher = more binding, comparable within an allelic series) for the second.

First: TCATTGGA
Second: CAGAAGGC
The binding signal of the first is higher: 9.83 upbm affinity estimate (log intensity, higher = more binding, comparable within an allelic series) for the first, 7.7 upbm affinity estimate (log intensity, higher = more binding, comparable within an allelic series) for the second.

Compared with CCGACGGA, ATTAGTTG is higher in binding signal: 7.56 upbm affinity estimate (log intensity, higher = more binding, comparable within an allelic series) for the first, 11.5 upbm affinity estimate (log intensity, higher = more binding, comparable within an allelic series) for the second.

Compared with CCGGGTTC, CCAGTTGC is lower in binding signal: 7.65 upbm affinity estimate (log intensity, higher = more binding, comparable within an allelic series) for the first, 7.61 upbm affinity estimate (log intensity, higher = more binding, comparable within an allelic series) for the second.

First: AACGATAT
Second: CGGGCTGC
The binding signal of the first is higher: 10.9 upbm affinity estimate (log intensity, higher = more binding, comparable within an allelic series) for the first, 7.82 upbm affinity estimate (log intensity, higher = more binding, comparable within an allelic series) for the second.

Going from AATACAAG to CGGGAAAG, the binding signal falls from 9.49 upbm affinity estimate (log intensity, higher = more binding, comparable within an allelic series) to 7.56 upbm affinity estimate (log intensity, higher = more binding, comparable within an allelic series).

First: ATCGTTCC
Second: CTAGGCAG
The binding signal of the first is higher: 9.76 upbm affinity estimate (log intensity, higher = more binding, comparable within an allelic series) for the first, 7.88 upbm affinity estimate (log intensity, higher = more binding, comparable within an allelic series) for the second.

First: GCTGGCGA
Second: CCCGTGCG
The binding signal of the first is lower: 7.45 upbm affinity estimate (log intensity, higher = more binding, comparable within an allelic series) for the first, 7.88 upbm affinity estimate (log intensity, higher = more binding, comparable within an allelic series) for the second.

Going from CCTGGAAG to ATTGATCC, the binding signal rises from 7.54 upbm affinity estimate (log intensity, higher = more binding, comparable within an allelic series) to 10 upbm affinity estimate (log intensity, higher = more binding, comparable within an allelic series).

Going from AAGCCAAT to CCGTTATC, the binding signal falls from 10.6 upbm affinity estimate (log intensity, higher = more binding, comparable within an allelic series) to 9.74 upbm affinity estimate (log intensity, higher = more binding, comparable within an allelic series).

Biological target: MSX2 (Homo sapiens, UniProt P35548 130-214, R199I)
Sequence (P35548 130-214 R199I): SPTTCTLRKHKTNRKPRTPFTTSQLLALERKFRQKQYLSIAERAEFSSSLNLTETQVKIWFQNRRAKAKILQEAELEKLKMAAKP
Experiment: PBM; 200 nM protein, PBS
Settings: dsDNA, one strand shown

First: CGTGCCGC
Second: GCGCGGGA
The binding signal of the first is lower: 9.41 upbm affinity estimate (log intensity, higher = more binding, comparable within an allelic series) for the first, 9.54 upbm affinity estimate (log intensity, higher = more binding, comparable within an allelic series) for the second.

CGGGCTGC was tested, and the binding signal was 9.39 upbm affinity estimate (log intensity, higher = more binding, comparable within an allelic series).

Biological target: ALX3 (Homo sapiens, UniProt O95076 139-225, N203Q)
Sequence (O95076 139-225 N203Q): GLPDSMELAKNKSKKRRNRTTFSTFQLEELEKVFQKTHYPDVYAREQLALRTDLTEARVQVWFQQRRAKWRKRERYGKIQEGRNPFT
Experiment: PBM; 200 nM protein, PBS
Settings: dsDNA, one strand shown

Compared with ACTAATAA, CTGGGGGA is lower in binding signal: 8.53 upbm affinity estimate (log intensity, higher = more binding, comparable within an allelic series) for the first, 7.77 upbm affinity estimate (log intensity, higher = more binding, comparable within an allelic series) for the second.

With CTCCCGGC the binding signal was 7.65 upbm affinity estimate (log intensity, higher = more binding, comparable within an allelic series).

Biological target: MSX2 (Homo sapiens, UniProt P35548 130-214)
Sequence (P35548 130-214): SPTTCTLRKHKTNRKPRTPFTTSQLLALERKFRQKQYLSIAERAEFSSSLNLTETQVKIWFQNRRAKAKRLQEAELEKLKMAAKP
Experiment: PBM; 200 nM protein, PBS
Settings: dsDNA, one strand shown

Compared with CGTGCCGC, GCGCGGGA is higher in binding signal: 9.35 upbm affinity estimate (log intensity, higher = more binding, comparable within an allelic series) for the first, 9.49 upbm affinity estimate (log intensity, higher = more binding, comparable within an allelic series) for the second.

For CGGGCTGC, the binding signal was 9.57 upbm affinity estimate (log intensity, higher = more binding, comparable within an allelic series).

Biological target: MSX2 (Homo sapiens, UniProt P35548 130-214, F161Y)
Sequence (P35548 130-214 F161Y): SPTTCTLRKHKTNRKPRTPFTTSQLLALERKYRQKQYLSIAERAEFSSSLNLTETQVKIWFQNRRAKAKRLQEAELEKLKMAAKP
Experiment: PBM; 200 nM protein, PBS
Settings: dsDNA, one strand shown

First: CGTGCCGC
Second: GCGCGGGA
The binding signal of the first is lower: 9.43 upbm affinity estimate (log intensity, higher = more binding, comparable within an allelic series) for the first, 9.51 upbm affinity estimate (log intensity, higher = more binding, comparable within an allelic series) for the second.

CGGGCTGC was tested, and the binding signal was 9.57 upbm affinity estimate (log intensity, higher = more binding, comparable within an allelic series).
